Where “and” joins values, the source holds several entries; their conditions need not be identical. Identical values can stand only once. Inconclusive results are not listed. Where a call stands in place of a potency, no number is given. More than one record can exist for a structure, and the calls need not agree. Calls of active or inactive are those of the source. Unless noted, the call rests on the fitted dose curve; in most records, active means well fitted curve in the direction sought with a large enough effect in the repeat runs; inconclusive means weak or mixed curves; inactive means no such curve, though single readings can be large; an effect the other way counts as inactive or inconclusive.
Legend:
[1] = Caspase-3/7 induction in HepG2 cells by small molecules, qHTS assay (AID 1346978); further: nearly all actives have a fitted effect of over 15% in size
Outline: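 Caspase-3/7 induction was measured by Caspase-Glo 3/7 luminescence (30 min, room temperature) after a 17 hr compound exposure of wild-type HepG2 cells seeded at 2,000 per well and pre-incubated 5 hr.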

[2] = Caspase-3/7 induction in CHO-K1 cells by small molecules, qHTS cell viability counter screen (AID 1346979); further: nearly all actives have a fitted effect of over 35% in size; further: potency means the concentration at half of the fitted maximal effect
Outline: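 Seeding: 1,500 CHO-K1 cells/well. Rest: 5hr, 37C. Treatment: compounds in DMSO, 16hr. Read: CellTiter-Fluor, 1hr, fluorescence.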

[3] = Caspase-3/7 induction in CHO-K1 cells by small molecules, qHTS assay (AID 1346980); further: nearly all actives have a fitted effect of over 15% in size
Outline: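 Luminescent Caspase-Glo 3/7 read (30min, room temperature) quantified apoptosis induction. Cells were wild-type CHO-K1, treated with compound for 17hr at 37 C and 5% CO2.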

[4] = Caspase-3/7 induction in HepG2 cells by small molecules, qHTS cell viability counter screen (AID 1346981); further: nearly all actives have a fitted effect of over 30% in size; further: potency means the concentration at half of the fitted maximal effect
Outline: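 Fluorescence read-out of live-cell protease activity (CellTiter-Fluor) after 1 hr with reagent. This was measured in the same wells as the caspase-3/7 luminescence, on HepG2 cells exposed to DMSO-dissolved compounds for 16 hr at 37 C.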

[5] = target: Nuclear receptor subfamily 1 group I member 2 (Homo sapiens) (UniProt O75469); assay: Human pregnane X receptor (PXR) small molecule agonists, qHTS assay (AID 1346982); further: nearly all actives have a fitted effect of over 35% in size; further: potency means the concentration at half of the fitted maximal effect
Outline: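 HepG2 PXR-Luc reporter line, 5% charcoal-stripped FBS; 5 hr pre-incubation, compound (DMSO) 24 hr at 37 C/5% CO2; ONE-Glo 30 min RT; luminescence read-out.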

[6] = target: Cytochrome P450 2D6 (Homo sapiens) (UniProt P10635); assay: Cytochrome P450 Family 2 Subfamily D Member 6 (CYP2D6) small molecule antagonists: luciferase reporter qHTS assay (AID 1671196); further: nearly all actives have a fitted effect of over 50% in size; further: potency means the concentration at half of the fitted maximal effect
Outline: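 Luminogenic proluciferin substrate, CYP2D6 enzyme; 10 min RT preincubation with compound, NADPH regeneration system added, 1 h RT. Stop/detection reagent, 20 min RT, luminescence read (RLU). Signal proportional to CYP activity.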

[7] = target: Cytochrome P450 2C19 (Homo sapiens) (UniProt P33261); assay: Cytochrome P450 Family 2 Subfamily C Member 19 (CYP2C19) small molecule antagonists: luciferase reporter qHTS assay (AID 1671197); further: nearly all actives have a fitted effect of over 65% in size; further: potency means the concentration at half of the fitted maximal effect
Outline: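 Quantitative high-throughput screen of the Tox21 library using CYP2C19 with proluciferin substrate. Reaction: NADPH regeneration, 37C, 1 h, after 10 min compound preincubation at room temperature. Readout: luminescence.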

[8] = target: Cytochrome P450 2C9 (Homo sapiens) (UniProt P11712); assay: Cytochrome P450 Family 2 Subfamily C Member 9 (CYP2C9) small molecule antagonists: luciferase reporter qHTS assay (AID 1671198); further: nearly all actives have a fitted effect of over 50% in size; further: potency means the concentration at half of the fitted maximal effect
Outline: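 Enzyme-substrate mix preincubated with compound 10 min at room temperature; reaction started with NADPH regeneration solution, 1 h 37C. Luminescent luciferin product read after 20 min detection reagent.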

[9] = target: Cytochrome P450 1A2 (Homo sapiens) (UniProt P05177); assay: Cytochrome P450 Family 1 Subfamily A Member 2 (CYP1A2) small molecule antagonists: luciferase reporter qHTS assay (AID 1671199); further: nearly all actives have a fitted effect of over 50% in size; further: potency means the concentration at half of the fitted maximal effect
Outline: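 Luminescence readout (relative luminescence units) after luciferin detection reagent, 20 min RT. Preceded by 1 h room-temperature CYP1A2 reaction with NADPH regeneration solution following 10 min compound preincubation with enzyme and proluciferin substrate. Furafylline positive control.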

[10] = target: Voltage-gated inwardly rectifying potassium channel KCNH2 (Homo sapiens) (UniProt Q12809); assay: Human Ether-a-go-go-Related Gene (hERG) channel small molecule antagonists: fluorescence cell-based qHTS assay (AID 1671200); further: nearly all actives have a fitted effect of over 50% in size; further: potency means the concentration at half of the fitted maximal effect
Outline: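 First, 1000 cells per well are seeded and cultured overnight at 37 C. Next, FluxOR II dye is loaded for 1 h at room temperature, protected from light. After 10 more minutes, stimulus is added and fluorescence is read.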

[11] = target: Cytochrome P450 3A4 (Homo sapiens) (UniProt P08684); assay: Cytochrome P450 Family 3 Subfamily A Member 4 (CYP3A4) small molecule antagonists: luciferase reporter qHTS assay (AID 1671201); further: nearly all actives have a fitted effect of over 50% in size; further: potency means the concentration at half of the fitted maximal effect
Outline: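 Enzyme and proluciferin substrate are mixed with test chemicals for 10 min, then NADPH regeneration system drives turnover for 1 h at room temperature. A detection reagent halts the reaction; luminescence after 20 min gives relative activity.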

[12] = target: Nuclear receptor subfamily 1 group I member 2 (Rattus norvegicus) (UniProt Q9R1A7); assay: Rat pregnane X receptor (rPXR) activation by small molecules, qHTS assay (AID 1346983); conditions: rPXR luciferase reporter cells, One-Glo luminescence, 24 h; max activation: stronger effect = higher value; further: nearly all actives have a fitted effect of over 20% in size
Outline: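 Luminescent readout (One-Glo luciferase, 30 min room temperature) followed 24 hr compound treatment at 37 C of rPXR cells plated 2,000 per well and preincubated 5hr; qHTS format with compounds delivered in DMSO.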

[13] = target: Nuclear receptor subfamily 1 group I member 2 (Homo sapiens) (UniProt O75469); assay: CYP3A4 induction through human pregnane X receptor (PXR) by small molecules, qHTS assay (AID 1346984); further: nearly all actives have a fitted effect of over 40% in size
Outline: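 HepG2-derived DPX-2 line carrying PXR plus a CYP3A4-promoter luciferase reporter; cells plated 5 hr, compound-exposed 24 hr at 37C. CYP3A4 activity probed with 3uM (final) Luciferin-IPA for 3hr, then luciferase read after One-Glo.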

[14] = target: Nuclear receptor subfamily 1 group I member 2 (Homo sapiens) (UniProt O75469); assay: Human pregnane X receptor (PXR) activation by small molecules, qHTS assay (AID 1346985); further: nearly all actives have a fitted effect of over 40% in size
Outline: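 DPX-2 cells (HepG2 co-transfected with a PXR response element and a CYP3A4-promoter luciferase construct) were seeded at 2,000 per well, rested 5 hr at 37C, then exposed to DMSO-dissolved compounds for 24 hr. Activation was read as luciferase luminescence.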

[15] = target: Acetylcholinesterase (Homo sapiens) (UniProt P22303); assay: Acetylcholinesterase (AChE) small molecule antagonists: colormetric cell-based qHTS assay (AID 1347395; calls by dose curve; further: nearly all actives have a fitted effect of over 30% in size)
Outline: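 Quantitative HTS in attached SH-SY5Y cells: 30 min compound exposure, then 90 min with acetylthiocholine and DTNB at 37 C; colour from thiocholine reports AChE activity.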

[16] = target: Acetylcholinesterase (Homo sapiens) (UniProt P22303); assay: Acetylcholinesterase (AChE) small molecule antagonists: enzyme-based qHTS assay (AID 1347397; calls by dose curve; further: nearly all actives have a fitted effect of over 55% in size); conditions: Potency: AChE enzyme activity inhibition
Outline: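 Colorimetric DTNB readout of acetylthiocholine hydrolysis, 10 min at room temperature, after 30 min room-temperature exposure of 50 mU/mL recombinant human enzyme to compound; DMSO vehicle control.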

[17] = target: Acetylcholinesterase (Homo sapiens) (UniProt P22303); assay: Acetylcholinesterase (AChE) small molecule antagonists: fluorescence cell-based qHTS assay (AID 1347398; calls by dose curve; further: nearly all actives have a fitted effect of over 50% in size); conditions: Potency: AChE activity
Outline: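 Cellular AChE activity read as thiocholine from acetylthiocholine hydrolysis, detected by Thiolite Green fluorescence at 490/520 nm after 40 min at room temperature. Compounds were pre-incubated 30 min at 37 C on adherent SH-SY5Y cells.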

[18] = target: Acetylcholinesterase (Homo sapiens) (UniProt P22303); assay: Acetylcholinesterase (AChE) small molecule antagonists: enzyme-based qHTS assay with human liver microsomes (AID 1347399; calls by dose curve; further: nearly all actives have a fitted effect of over 60% in size); conditions: Potency: qHTS inhibition
Outline: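 Recombinant human AChE (50 mU/mL in the enzyme mix) and human liver microsomes (0.25 mg/mL final) were preincubated with compound and NADPH (0.25 mg/mL final) for 30 min at 37 C. Acetylthiocholine/DTNB was then added; thiocholine was read colorimetrically after 10 min at room temperature.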

[19] = Human pregnane X receptor (PXR) small molecule agonists, qHTS cell viability counter screen (AID 1346977); further: nearly all actives have a fitted effect of over 50% in size
Outline: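 HepG2 cells stably carrying the PXR-Luc reporter are cultured with 5% charcoal-stripped FBS and treated with compounds for 24hr. CellTiter-Fluor is added at 23hr and fluorescence is read after 1hr.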

Chain of Cytochrome P450 2C19 (Homo sapiens) (P33261 whole entry, looked up): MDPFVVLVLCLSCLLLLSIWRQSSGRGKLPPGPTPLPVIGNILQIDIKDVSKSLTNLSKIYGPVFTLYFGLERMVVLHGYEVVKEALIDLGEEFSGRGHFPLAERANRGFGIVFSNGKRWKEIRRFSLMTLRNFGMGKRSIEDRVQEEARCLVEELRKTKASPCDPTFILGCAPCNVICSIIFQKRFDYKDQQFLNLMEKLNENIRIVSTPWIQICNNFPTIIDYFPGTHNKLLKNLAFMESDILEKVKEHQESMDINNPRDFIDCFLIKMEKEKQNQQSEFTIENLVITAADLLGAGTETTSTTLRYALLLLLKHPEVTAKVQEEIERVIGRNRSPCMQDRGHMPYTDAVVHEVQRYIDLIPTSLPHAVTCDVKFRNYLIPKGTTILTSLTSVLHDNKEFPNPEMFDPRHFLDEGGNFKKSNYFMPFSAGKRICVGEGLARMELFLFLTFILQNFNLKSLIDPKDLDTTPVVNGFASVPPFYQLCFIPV
Chain of Cytochrome P450 1A2 (Homo sapiens) (P05177 whole entry, looked up): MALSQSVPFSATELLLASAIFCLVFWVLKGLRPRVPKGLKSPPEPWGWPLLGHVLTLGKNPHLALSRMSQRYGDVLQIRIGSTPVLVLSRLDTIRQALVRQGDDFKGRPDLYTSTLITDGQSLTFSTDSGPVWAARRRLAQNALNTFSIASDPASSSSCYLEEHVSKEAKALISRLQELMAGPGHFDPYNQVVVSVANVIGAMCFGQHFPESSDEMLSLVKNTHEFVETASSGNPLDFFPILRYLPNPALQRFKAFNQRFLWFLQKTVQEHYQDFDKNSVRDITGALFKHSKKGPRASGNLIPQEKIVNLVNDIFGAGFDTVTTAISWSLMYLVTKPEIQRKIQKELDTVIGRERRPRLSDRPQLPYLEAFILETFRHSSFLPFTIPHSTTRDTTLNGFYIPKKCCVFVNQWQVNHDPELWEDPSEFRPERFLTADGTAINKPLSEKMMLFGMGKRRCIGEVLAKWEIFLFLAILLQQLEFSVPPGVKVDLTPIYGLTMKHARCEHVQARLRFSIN
Chain of Cytochrome P450 2C9 (Homo sapiens) (P11712 whole entry, looked up): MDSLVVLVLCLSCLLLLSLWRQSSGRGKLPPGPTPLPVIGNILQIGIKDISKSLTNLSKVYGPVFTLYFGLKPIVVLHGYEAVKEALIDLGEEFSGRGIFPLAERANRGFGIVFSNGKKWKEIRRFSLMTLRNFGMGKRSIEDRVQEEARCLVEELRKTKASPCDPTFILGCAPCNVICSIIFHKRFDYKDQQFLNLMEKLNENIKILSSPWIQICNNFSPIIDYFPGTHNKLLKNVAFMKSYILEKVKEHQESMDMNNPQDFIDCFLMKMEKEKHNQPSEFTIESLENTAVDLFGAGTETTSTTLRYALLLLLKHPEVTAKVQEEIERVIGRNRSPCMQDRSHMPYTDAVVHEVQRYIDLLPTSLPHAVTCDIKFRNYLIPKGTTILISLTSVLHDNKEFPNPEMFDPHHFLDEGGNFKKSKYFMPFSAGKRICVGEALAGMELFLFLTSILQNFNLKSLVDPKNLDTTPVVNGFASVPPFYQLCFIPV
Chain of Voltage-gated inwardly rectifying potassium channel KCNH2 (Homo sapiens) (Q12809 whole entry, looked up): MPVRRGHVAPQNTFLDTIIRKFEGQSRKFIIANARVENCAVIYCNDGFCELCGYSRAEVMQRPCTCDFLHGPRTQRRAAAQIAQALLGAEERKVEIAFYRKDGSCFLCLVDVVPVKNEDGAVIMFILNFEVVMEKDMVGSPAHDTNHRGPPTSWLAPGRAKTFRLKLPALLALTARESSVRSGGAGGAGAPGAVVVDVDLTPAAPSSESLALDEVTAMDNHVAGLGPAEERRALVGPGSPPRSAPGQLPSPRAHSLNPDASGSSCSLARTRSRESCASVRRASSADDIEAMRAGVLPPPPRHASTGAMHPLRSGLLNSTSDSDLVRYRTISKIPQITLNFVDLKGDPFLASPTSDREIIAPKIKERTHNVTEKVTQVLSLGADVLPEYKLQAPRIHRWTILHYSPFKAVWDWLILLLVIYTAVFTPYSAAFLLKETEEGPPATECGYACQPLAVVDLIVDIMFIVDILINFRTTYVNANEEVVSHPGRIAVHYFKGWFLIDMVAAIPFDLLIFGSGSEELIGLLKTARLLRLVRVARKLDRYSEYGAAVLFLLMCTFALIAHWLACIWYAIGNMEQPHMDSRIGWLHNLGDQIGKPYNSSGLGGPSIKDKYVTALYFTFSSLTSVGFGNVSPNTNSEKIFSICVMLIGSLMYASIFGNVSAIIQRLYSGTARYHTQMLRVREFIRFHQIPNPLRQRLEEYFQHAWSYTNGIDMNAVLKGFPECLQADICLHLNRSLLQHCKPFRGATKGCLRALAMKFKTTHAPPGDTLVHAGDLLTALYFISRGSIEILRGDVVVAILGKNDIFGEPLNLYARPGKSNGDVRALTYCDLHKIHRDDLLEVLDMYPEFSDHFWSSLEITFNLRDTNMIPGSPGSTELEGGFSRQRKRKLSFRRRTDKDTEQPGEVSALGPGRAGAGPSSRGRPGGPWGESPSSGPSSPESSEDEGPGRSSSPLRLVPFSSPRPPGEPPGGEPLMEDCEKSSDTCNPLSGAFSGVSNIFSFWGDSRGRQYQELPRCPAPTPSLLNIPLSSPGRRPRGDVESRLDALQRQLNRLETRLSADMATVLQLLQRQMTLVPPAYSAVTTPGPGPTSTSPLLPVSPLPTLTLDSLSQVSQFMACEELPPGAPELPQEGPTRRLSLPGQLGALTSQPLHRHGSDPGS
Chain of Cytochrome P450 3A4 (Homo sapiens) (P08684 whole entry, looked up): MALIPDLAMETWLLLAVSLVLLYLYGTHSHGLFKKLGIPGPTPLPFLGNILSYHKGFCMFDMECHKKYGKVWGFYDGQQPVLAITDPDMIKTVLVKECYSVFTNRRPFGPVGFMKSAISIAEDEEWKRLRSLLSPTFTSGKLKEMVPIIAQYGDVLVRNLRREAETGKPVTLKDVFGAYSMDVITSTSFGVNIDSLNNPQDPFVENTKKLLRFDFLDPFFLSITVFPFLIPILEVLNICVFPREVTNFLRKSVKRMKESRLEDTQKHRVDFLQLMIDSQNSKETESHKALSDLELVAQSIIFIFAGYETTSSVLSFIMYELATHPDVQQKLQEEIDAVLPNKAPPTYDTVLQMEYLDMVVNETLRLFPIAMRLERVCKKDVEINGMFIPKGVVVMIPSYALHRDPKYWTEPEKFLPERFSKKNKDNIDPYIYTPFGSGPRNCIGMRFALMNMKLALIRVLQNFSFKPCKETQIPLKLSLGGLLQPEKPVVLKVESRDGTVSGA
Chain of Nuclear receptor subfamily 1 group I member 2 (Homo sapiens) (O75469 whole entry, looked up): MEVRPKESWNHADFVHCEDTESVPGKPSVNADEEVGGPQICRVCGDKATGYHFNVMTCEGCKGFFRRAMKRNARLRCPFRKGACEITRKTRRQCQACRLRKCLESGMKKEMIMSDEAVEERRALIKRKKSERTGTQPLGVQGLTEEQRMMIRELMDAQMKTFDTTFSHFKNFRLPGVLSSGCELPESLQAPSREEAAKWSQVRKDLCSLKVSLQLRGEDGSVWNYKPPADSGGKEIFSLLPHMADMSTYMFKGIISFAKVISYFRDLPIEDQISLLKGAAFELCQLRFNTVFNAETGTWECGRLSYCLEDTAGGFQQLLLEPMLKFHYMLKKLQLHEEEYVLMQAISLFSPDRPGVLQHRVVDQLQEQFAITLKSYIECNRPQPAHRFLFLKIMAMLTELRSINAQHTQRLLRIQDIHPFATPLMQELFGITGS
Chain of Cytochrome P450 2D6 (Homo sapiens) (P10635 whole entry, looked up): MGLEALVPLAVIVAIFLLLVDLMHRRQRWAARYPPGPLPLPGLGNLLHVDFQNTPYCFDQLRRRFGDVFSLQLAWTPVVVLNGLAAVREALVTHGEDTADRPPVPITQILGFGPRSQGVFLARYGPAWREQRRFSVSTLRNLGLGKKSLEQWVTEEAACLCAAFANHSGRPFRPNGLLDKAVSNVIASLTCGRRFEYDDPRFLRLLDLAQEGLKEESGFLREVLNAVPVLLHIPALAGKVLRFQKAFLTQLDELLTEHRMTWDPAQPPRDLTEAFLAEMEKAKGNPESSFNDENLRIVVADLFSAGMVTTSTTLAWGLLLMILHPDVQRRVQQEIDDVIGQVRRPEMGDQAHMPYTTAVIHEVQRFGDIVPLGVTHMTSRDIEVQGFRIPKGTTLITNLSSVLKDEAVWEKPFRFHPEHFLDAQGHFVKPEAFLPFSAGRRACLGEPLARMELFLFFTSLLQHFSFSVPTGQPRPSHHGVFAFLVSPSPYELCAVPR
Chain of Nuclear receptor subfamily 1 group I member 2 (Rattus norvegicus) (Q9R1A7 whole entry, looked up): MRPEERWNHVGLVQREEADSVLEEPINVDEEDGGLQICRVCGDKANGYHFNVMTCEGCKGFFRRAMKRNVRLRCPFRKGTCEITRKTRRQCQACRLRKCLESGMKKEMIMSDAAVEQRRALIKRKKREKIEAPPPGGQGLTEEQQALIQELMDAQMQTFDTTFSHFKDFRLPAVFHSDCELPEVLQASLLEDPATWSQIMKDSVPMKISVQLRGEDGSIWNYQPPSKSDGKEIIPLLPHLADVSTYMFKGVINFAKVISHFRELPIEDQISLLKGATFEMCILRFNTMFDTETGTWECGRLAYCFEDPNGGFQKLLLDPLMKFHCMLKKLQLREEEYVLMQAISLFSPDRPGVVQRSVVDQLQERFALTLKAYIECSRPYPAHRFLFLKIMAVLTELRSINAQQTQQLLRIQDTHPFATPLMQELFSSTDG

Structure (SMILES) | outcome [1] | Potency [2] | outcome [3] | Potency [4] | Potency [5] | Potency [6] | Potency [7] | Potency [8] | Potency [9] | Potency [10] | Potency [11] | max activation [12] | Potency [13] | Potency [14] | Potency [15] | Potency [16] | Potency [17] | Potency [18] | Potency [19]
CNC(=O)O/N=C/C(C)(C)S(C)(=O)=O | inactive | inactive | inactive | inactive | inactive | inactive | inactive | inactive | inactive | inactive | inactive |  |  |  |  |  |  |  | 
O=C(O)COc1ccccc1 | inactive | inactive | inactive | inactive | inactive | inactive | inactive | inactive | inactive | inactive | inactive | -1.4% (inactive) | inactive | inactive | inactive | inactive | inactive | inactive | 
Cc1cccc(N)c1 |  | inactive | inactive | inactive | 54.6 µM (active) and inactive |  | 7.99 µM (active) and 45.1 µM (active) and 39.9 µM (active) | 8.96 µM (active) and 35.6 µM (active) | 31.8 µM (active) and inactive and 31.7 µM (active) | inactive | 3.18 µM (active) and inactive |  |  |  | inactive | inactive | inactive | inactive | 
Clc1cnc(Oc2ccc(Oc3ncc(Cl)cc3Cl)cc2)c(Cl)c1 | inactive | inactive | inactive | inactive |  |  | inactive |  | 24.9 µM (active) and inactive | 19.5 µM (active) | inactive |  |  |  | inactive | inactive | inactive | inactive | inactive
CN(C)C(=O)Nc1cccc(C(F)(F)F)c1 | inactive | inactive | inactive | inactive |  |  | inactive |  | 2.88 µM (active) and 3.99 µM (active) | inactive | inactive |  |  |  | inactive | inactive | inactive | inactive | inactive
Nc1ccc([As](=O)(O)O)cc1 | inactive | inactive | inactive | inactive | inactive |  | inactive |  | inactive | inactive | 34.6 µM (active) and inactive | -1.25% (inactive) | inactive | inactive | inactive | inactive | inactive | inactive | 
C=CC(=O)OCC(CC)CCCC (centres undefined) | inactive | inactive | inactive | inactive |  |  |  |  |  | inactive |  |  |  |  |  |  |  |  | inactive
COc1cc(-c2ccc(N)c(OC)c2)ccc1N | inactive | inactive and 58.3 µM (active) | inactive | inactive and 46.3 µM (active) |  |  |  | 12.7 µM (active) [middle of 4 runs] | 1.79 µM (active) [middle of 4 runs] | inactive |  |  |  |  |  |  |  |  | 
Nc1ncc([N+](=O)[O-])s1 | inactive | 30.9 µM (active) and inactive | inactive | 54.9 µM (active) and inactive |  |  | 71.6 µM (active) and 50.2 µM (active) |  |  | inactive | inactive |  |  |  | inactive | inactive | inactive | inactive | 
N#CN=C(N)N | inactive | inactive | inactive | inactive |  |  | inactive | inactive | inactive | inactive | inactive |  |  |  | inactive | inactive | inactive | inactive | 
Sc1ccccc1 | inactive | inactive | inactive | inactive |  |  | 18.1 µM (active) and 40.1 µM (active) |  |  | inactive | inactive |  |  |  | inactive | inactive | inactive | inactive | 
CC(C)(C)C(=O)CCl | inactive | inactive | inactive | inactive | inactive | inactive | inactive |  | inactive | inactive | inactive |  |  |  | inactive | inactive | inactive | inactive | 
CSc1nnc(C(C)(C)C)c(=O)n1N | inactive | inactive | inactive | inactive |  |  | inactive | inactive |  | inactive | inactive |  |  |  | inactive | inactive | inactive | inactive | 
Oc1ccc(Cl)cc1 | inactive | inactive | inactive | inactive |  |  |  |  |  | inactive |  | 1.52% (inactive) |  |  |  |  |  |  | 
CN1C(=O)CCS(=O)(=O)C1c1ccc(Cl)cc1 (centres undefined) | inactive | inactive | inactive | inactive | inactive | inactive | 28.3 µM (active) | inactive |  | inactive | inactive |  |  |  | inactive | inactive | inactive | inactive | 
C[C@H]1C(=O)O[C@@H]2CCN3CC=C(COC(=O)[C@](C)(O)[C@]1(C)O)[C@H]23 | inactive | inactive | inactive | inactive | inactive | inactive and 30.9 µM (active) | inactive | inactive | inactive | inactive | inactive | -2.06% (inactive) | inactive | inactive | inactive | inactive | inactive | inactive | 
CCCCC(CC)C(=O)Cl (centres undefined) | inactive | inactive | inactive | inactive |  |  | inactive | inactive | inactive and 63.3 µM (active) | inactive | inactive |  |  |  | inactive | inactive | inactive | inactive | 
